Screening results: PubChem BioAssay, National Center for Advancing Translational Sciences (NCATS)
DT40 TDP1 no CPT: qHTS for Inhibitors of human tyrosyl-DNA phosphodiesterase 1 (TDP1): qHTS in cells in absence of CPT. DT40 Tdp1-/- hTDP1 cells, no CPT, ATP luminescence, 48 h. 420,000 compounds, 15% hits. AID 686978, 2013. Potency, µM (series often up to 46.2 µM), hits mostly inhibitors; also: nearly all actives have a fitted effect of over 55% in size
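Seeded 400 DT40-hTDP1 cells/well (vehicle DMSO, no 20 nM CPT); pinned compounds; ≥48 hr at 37 °C; CellTiter-Glo luminescence as viability measure.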
IL-1B inflam inh: blocks inflammasome-driven IL-1 beta release; THP-1 LPS/ATP IL-1B secretion, AlphaLISA, 16 h; stronger effect = lower value; activity change, % at 57.5 µM; 360,000 compounds, 4.7% hits; in the data active = activity change below about -50%; inconclusive = mostly about -30% to -49%
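Secreted IL-1B measured by AlphaLISA bead assay after 16 h compound exposure of THP-1 cells; compounds (final up to 57.5 uM) added 1 h before LPS (250 ng/mL) and ATP (1.25 mM) stimulation; lower signal means less secretion.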
HT1080NT lethal: kills 2HG-producing HT-1080-NT fibrosarcoma cells. HT-1080-NT fibrosarcoma viability, CellTiter-Glo ATP luminescence, 48 h. Potency, µM (top dose mostly 46.1 µM), actives largely listed as cytotoxic. 360,000 compounds, 1.6% hits. AID 686970;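 also: NT is the 2HG producing partner of a matched IDH1 knockdown line; nearly all actives have a fitted effect of over 55% in size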
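HT-1080-NT; 750 cells/well; 5% FBS RPMI; 48 h compound, 37 degrees C; CellTiter-Glo luminescence; curve fitting and curve-class assignment.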
TDP1 cell CPT: growth inhibition of DT40 Tdp1-/-;hTDP1 cells with camptothecin (screen for TDP1 inhibitors). chicken DT40 Tdp1-/-;hTDP1 cells + 20 nM CPT, ATP luminescence, 48 h. Potency, µM (doses to about 46.2 µM), most hits filed as inhibitors. 420,000 compounds, 12% hits. AID 686979; also: nearly all actives have a fitted effect of over 55% in size
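Cell growth measured by CellTiter-Glo luminescence after a minimum 48 h, 37 C compound exposure with 20 nM CPT in Tdp1-knockout DT40 cells stably expressing hTDP1, seeded 400/well; qHTS titration format.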
HT1080 IDH1KD tx: toxicity to HT-1080 IDH1 knockdown cells (counter line); HT-1080 IDH1 knockdown viability, ATP luminescence, 48 h; Potency, µM (series often up to 46.1 µM), most hits filed as cytotoxic; 360,000 compounds, 2% hits; AID 686971
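Viability of IDH1-knockdown HT-1080 fibrosarcoma cells was assessed by CellTiter-Glo after 48 h at 37 °C with titrated compound; concentration-effect curves were classified by fit quality and response size.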
Each line names hits and unclear results; the compound was inactive in the other large screens; ! = not confirmed by another sample. In the library only some 19% were active in any assay of this set; here they are far more common. Unless noted, calls follow the shape of the dose curve; as a rule, active = well fitted curve in the direction sought with a large enough effect; inconclusive = small, poorly fitted or top-dose-only effect, or another doubt; inactive = no such curve, though single readings can be large; an effect the other way counts as inactive or inconclusive.

CN1C(=O)c2cccc3c(S(=O)(=O)NCCc4ccccc4)ccc1c23	DT40 TDP1 no CPT 21µM, TDP1 cell CPT inconclusive
CC1(C)Cc2ccccc2C(/C(=N/O)C(N)=O)=N1	none
COc1ccccc1NS(=O)(=O)c1cccc(C(=O)N2CCN(Cc3ccc4c(c3)OCO4)CC2)c1	DT40 TDP1 no CPT inconclusive, TDP1 cell CPT inconclusive
Oc1ccc(Nc2nc(-c3ccccc3F)nc3ccccc23)cc1	none
COc1ccccc1C(=O)Nc1cccc(C(=O)OCc2cc(=O)n3cc(C)sc3n2)c1	none (no result: IL-1B inflam inh, HT1080NT lethal, HT1080 IDH1KD tx)
CCOc1ccc(C(=O)NCC(=O)N2CCN(Cc3ccccc3)CC2)cc1	none
O=C(Cc1cccs1)N1CCN=C1SCc1ccc(Br)cc1	DT40 TDP1 no CPT inconclusive, IL-1B inflam inh -102, TDP1 cell CPT inconclusive
COc1ccc(NC(=O)C(C)n2c(C)c3cnn(-c4ccccc4)c(=O)c3c2C)cc1Cl (configuration not stated)	DT40 TDP1 no CPT 18µM, TDP1 cell CPT 23µM (no result: IL-1B inflam inh, HT1080NT lethal, HT1080 IDH1KD tx)
COc1ccc(Br)cc1CN1CCN(C(=O)c2ccc(F)cc2)CC1	DT40 TDP1 no CPT 21µM, TDP1 cell CPT inconclusive
O=C(Nc1ccc(-c2csc(-c3ccccc3)n2)cc1)c1ccccc1	DT40 TDP1 no CPT inconclusive, HT1080NT lethal inconclusive, TDP1 cell CPT inconclusive
CCC(C(=O)NC(C)(C)C)N(C(=O)Cn1nnc(-c2ccccc2F)n1)c1cccc2c1CCCC2 (configuration not stated)	DT40 TDP1 no CPT 18.4µM, TDP1 cell CPT inconclusive
CCN(CC)CCOc1ccc(/C(=C(\Cl)c2ccccc2)c2ccccc2)cc1	DT40 TDP1 no CPT 15µM!, HT1080NT lethal 4.6µM, TDP1 cell CPT inconclusive, HT1080 IDH1KD tx 15µM
CC(C)(C)NC(=O)[C@@H]1CN(Cc2cccnc2)CCN1C[C@@H](O)C[C@@H](Cc1ccccc1)C(=O)N[C@H]1c2ccccc2C[C@H]1O	DT40 TDP1 no CPT 11.9µM!, TDP1 cell CPT inconclusive
Cc1nc2ccc(NC(=O)c3ccc(S(=O)(=O)N(C)C)cc3)cc2s1	none
COc1ccc(C)cc1N(C(=O)c1ccco1)C(C(=O)NC1CCCC1)c1cc(OC)c(OC)c(OC)c1 (configuration not stated)	DT40 TDP1 no CPT inconclusive
COc1cc(C(=O)NCc2ccc3c(c2)OCO3)c([N+](=O)[O-])cc1OC	none
O=CNc1cc(-c2cccc(O)c2)cn2c(-c3ccc(F)cc3)cnc12	DT40 TDP1 no CPT 21µM, HT1080NT lethal inconclusive, TDP1 cell CPT 18µM, HT1080 IDH1KD tx inconclusive
O=C(Nc1ccc2c(c1)OCO2)C1CC(=O)N(c2ccc3c(c2)OCCO3)C1 (configuration not stated)	none
COc1cccc(C(NC(C)=O)c2nc(-c3ccc(OC)nc3)cs2)c1 (configuration not stated)	DT40 TDP1 no CPT inconclusive, IL-1B inflam inh -74, TDP1 cell CPT inconclusive
COc1cccc(C(NC(C)=O)c2nc(-c3csc4ccccc34)cs2)c1 (configuration not stated)	DT40 TDP1 no CPT inconclusive, TDP1 cell CPT inconclusive
Cc1ccc(CNC(=O)CCS(=O)(=O)c2ccc(Br)s2)cc1	none
COC(=O)C(=O)Nc1nnc(COc2ccccc2)s1	none
Cc1ccc(CNC(=O)CS(=O)Cc2nc(-c3cccs3)oc2C)cc1 (configuration not stated)	DT40 TDP1 no CPT inconclusive, TDP1 cell CPT 23.1µM
Cc1cc2c(cc1C)-n1nnnc1C(N1CCN(c3ccccn3)CC1)C(c1ccc3c(c1)OCO3)=N2 (configuration not stated)	DT40 TDP1 no CPT inconclusive, TDP1 cell CPT inconclusive
O=C1NC(Cc2c[nH]c3ccccc23)C(=O)N1Cc1cccc2ccccc12 (configuration not stated)	DT40 TDP1 no CPT inconclusive, IL-1B inflam inh -100.8, HT1080NT lethal inconclusive, HT1080 IDH1KD tx inconclusive
CC(C)C(=O)N1CCN(c2ccccc2NC(=O)c2ccc(Br)o2)CC1	DT40 TDP1 no CPT inconclusive, TDP1 cell CPT inconclusive
CC1CCc2ccccc2N1CC(=O)Nc1cccc(S(=O)(=O)N2CCCC2)c1 (configuration not stated)	DT40 TDP1 no CPT 18µM, TDP1 cell CPT 16µM
CCOC(=O)c1c(NC(=O)c2ccccc2C(=O)O)sc2c1CCCC2	none
COc1ccc2cc3[n+](cc2c1OC)CCc1cc2c(cc1-3)OCO2	DT40 TDP1 no CPT 2.3µM, IL-1B inflam inh inconclusive, HT1080NT lethal inconclusive, TDP1 cell CPT 3.7µM, HT1080 IDH1KD tx inconclusive
COc1cccc(C(=O)NCC(c2cccnc2)N2CCN(c3ccccc3OC)CC2)c1 (configuration not stated)	DT40 TDP1 no CPT 23µM, TDP1 cell CPT 21µM
O=C(/C=C/c1cn(-c2ccccc2)nc1-c1ccc2c(c1)OCCO2)NCCO	none
CCOc1cccc(C2NC(=S)NC(C)=C2C(=O)Nc2ccccc2)c1 (configuration not stated)	DT40 TDP1 no CPT 23µM, HT1080NT lethal inconclusive, TDP1 cell CPT inconclusive, HT1080 IDH1KD tx inconclusive
CCC(Cc1ccccc1)NC(=O)Cn1ncc2c3ccccc3n(Cc3ccc(F)cc3)c2c1=O (configuration not stated)	DT40 TDP1 no CPT 8.2µM, TDP1 cell CPT 8.2µM (no result: IL-1B inflam inh, HT1080NT lethal, HT1080 IDH1KD tx)
C=CCc1cccc(/C=N/NC(=O)C[n+]2ccccc2)c1O	DT40 TDP1 no CPT inconclusive, HT1080NT lethal inconclusive, TDP1 cell CPT inconclusive, HT1080 IDH1KD tx inconclusive
O=C(NCC1CCCCC1)C1(CC2CC(c3ccc(Cl)cc3)=NO2)CCNCC1 (configuration not stated)	DT40 TDP1 no CPT 18µM, IL-1B inflam inh inconclusive, HT1080NT lethal inconclusive, TDP1 cell CPT 23µM
COCCCn1c(C(=O)NC2CCCCC2C)cc2c(=O)n3cccc(C)c3nc21 (configuration not stated)	DT40 TDP1 no CPT 21µM, TDP1 cell CPT 16µM
O=C(CSc1nc(-c2ccccc2)c(-c2ccccc2)[nH]1)N1CCN(S(=O)(=O)c2ccccc2)CC1	DT40 TDP1 no CPT 18µM, IL-1B inflam inh inconclusive, TDP1 cell CPT 18µM
COc1cc2[nH]c(=O)n3nc(-c4ccccc4)nc3c2cc1OC	DT40 TDP1 no CPT 21µM, TDP1 cell CPT 23µM
Cc1c(C(=O)Nc2ccc(F)cc2F)oc2ccc3c(c12)C(=O)CC(C)(C)O3	none (no result: IL-1B inflam inh, HT1080NT lethal, HT1080 IDH1KD tx)
O=C(NC(O)C(=O)c1ccccc1)c1ccccn1 (configuration not stated)	DT40 TDP1 no CPT inconclusive, TDP1 cell CPT 23.1µM
CN(C(=O)c1ccc(NC(=O)Cc2ccc(NC(=O)C3CCN(C(=O)C4CCCCC4)CC3)cc2)cc1)C1CCCC1	DT40 TDP1 no CPT 21µM, TDP1 cell CPT inconclusive, HT1080 IDH1KD tx inconclusive
COc1cc(OC)c2ccc(=O)oc2c1C(CC(=O)N1CCCC(C)C1)c1ccc2c(c1)OCO2 (configuration not stated)	DT40 TDP1 no CPT inconclusive, TDP1 cell CPT inconclusive
CN(C)S(=O)(=O)c1cccc(NC(=S)NC23CC4CC(CC(C4)C2)C3)c1	DT40 TDP1 no CPT inconclusive, HT1080NT lethal inconclusive, TDP1 cell CPT inconclusive
O=C(N/N=C(\c1ccccc1)c1ccccn1)c1ccccc1Cl	DT40 TDP1 no CPT inconclusive, IL-1B inflam inh -103.7, TDP1 cell CPT inconclusive, HT1080 IDH1KD tx inconclusive
COc1ccc(C(=O)Oc2ccc3oc(=O)sc3c2)cc1	DT40 TDP1 no CPT inconclusive, TDP1 cell CPT 13µM
CCC(C)C(NC)C(=O)O (configuration not stated)	none (no result: IL-1B inflam inh, HT1080NT lethal, HT1080 IDH1KD tx)
COCC1CCN(C(=O)C2CCC(=O)N(C3CCCCCC3)C2)CC1 (configuration not stated)	none
O=C1C=C(O)c2c(O)cc(O)c(O)c2C1=O	DT40 TDP1 no CPT inconclusive, TDP1 cell CPT inconclusive
Cc1ccc(C(=O)NCCOc2cccc(C)c2)cc1	none
COc1ccc(CNC(=O)COC(=O)/C=C/c2cccc(Br)c2)cc1OC	TDP1 cell CPT inconclusive
O=C(CCCN1C(=O)NC2(CCCC2)C1=O)NCc1ccccc1	none
NC(=O)[C@H]1CC2(CC(c3cccc(NC(=O)CC(c4ccccc4)c4ccccc4)c3)=NO2)CN1C(=O)c1ccccc1C(=O)c1ccccc1 (some centres not stated)	DT40 TDP1 no CPT inconclusive, TDP1 cell CPT 13µM
CCOC(=O)N1CCN=C1SCc1ccc(C(F)(F)F)cc1	DT40 TDP1 no CPT inconclusive, IL-1B inflam inh -82
